Bioassay records deposited in PubChem BioAssay by National Center for Advancing Translational Sciences (NCATS).
An excerpt weighted towards active compounds, which were near 2.7% of everything screened.
IP6K1 inhibitor: Primary qHTS assay for small molecule inhibitors of Inositol hexaphosphate kinase 1 (IP6K1); IP6K1 kinase, ADP-Glo luminescence, 2 h; active compounds read low; Inositol hexakisphosphate kinase 1 (Homo sapiens), Q92551; 140,000 compounds, 0.81% hits; activity change, % (series mostly up to about 58 µM); in the data active = activity change below about -25%; also: % is scaled to controls: 0 for no effect and ±100 for the full control effect
Target sequence (Q92551 whole entry, looked up): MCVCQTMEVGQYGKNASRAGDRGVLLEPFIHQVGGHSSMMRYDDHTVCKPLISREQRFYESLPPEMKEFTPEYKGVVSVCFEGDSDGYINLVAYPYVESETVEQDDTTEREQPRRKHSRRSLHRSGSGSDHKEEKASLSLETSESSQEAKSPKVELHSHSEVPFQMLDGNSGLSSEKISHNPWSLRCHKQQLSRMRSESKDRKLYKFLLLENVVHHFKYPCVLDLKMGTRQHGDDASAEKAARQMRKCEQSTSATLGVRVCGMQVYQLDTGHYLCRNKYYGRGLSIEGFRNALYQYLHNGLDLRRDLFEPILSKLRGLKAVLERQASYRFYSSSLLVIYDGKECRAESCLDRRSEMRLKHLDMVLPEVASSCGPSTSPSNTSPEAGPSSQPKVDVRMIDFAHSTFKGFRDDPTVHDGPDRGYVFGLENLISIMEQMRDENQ
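ADP-Glo luminescence measures ADP made by human IP6K1 during a 2 h RT reaction with ATP/IP6 (mix at 1.3 mM/130 uM); top library doses 57.5 and 19.1 uM final.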
KDM5B inhibitor: Primary screen for KDM5B Histone Demethylases FDH-coupled qHTS; KDM5B demethylase, FDH-coupled NADH fluorescence (FDH is formaldehyde dehydrogenase); AID 1347165, 2019; Potency, µM (doses to about 57.7 µM), usual class: inhibitors; 220,000 compounds, 2.6% hits; active = well fitted inhibition curve with a large enough effect; inconclusive = small, poorly fitted or top-dose-only effect; inactive = no such curve, though single readings can be large or run the other way; also: potency is read from the fitted curve at half-maximal effect; 0% is about no effect; nearly all actives have a fitted effect of over 70% in size
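Compound dilutions met 200 nM (final) KDM5BΔAP for 10 min at room temperature before substrate addition. The substrate mix held 12.5 µM H3K4me3 with cofactors 25 µM α-ketoglutarate and 50 µM Fe²⁺. NADH signal gain over 30 min defined activity.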
* = called active by the depositor; i = inactive; ? = inconclusive; nt = no result shown; ! = not active in a repeat.

SMILES	IP6K1 inhibitor	KDM5B inhibitor
COC[C@@H]1CN(C(=O)CCc2c(C)n[nH]c2C)C[C@H]1c1ccncc1	-10	i
O=S(=O)(Nc1cccn2nc(C3CC3)nc12)c1cccnc1	10	3.5µM*
O=C(c1ccc(F)c(F)c1Nc1ccc(I)cc1F)N1CC(O)([C@@H]2CCCCN2)C1	8	nt
Cc1cc(-c2nc3ccncc3[nH]2)c(C)o1	8	32µM*!
COCCOc1ncccc1-c1noc([C@@H]2CCCN2C2CCN(C)CC2)n1	-9	i
COc1cccc(NC(=O)c2ccc3c(c2)CCC3)c1	nt	i
Cc1ccc(-c2nn(CCC(=O)N3CCOCC3)c(=O)c3ccccc23)cc1	nt	i
COc1ccccc1-c1ccnc(N[C@H]2CO[C@H]3[C@@H]2OC[C@@H]3NC(=O)c2ccccc2)n1	-8	35µM*
COc1ccc(-c2ccnc(N[C@H]3CO[C@H]4[C@@H]3OC[C@@H]4NS(=O)(=O)c3ccc(NC(C)=O)cc3)n2)cc1	-18	?
Cc1nn(-c2ccccc2)c2c1C(C)N(CC1CN(Cc3cccc(C(F)(F)F)c3)C1)C2=O (configuration not stated)	4	nt
COc1ccc(C(C)=O)cc1CO/N=C/c1ccccc1Cl	nt	i
COc1ccc(-c2nc3c(c(SCc4cc(C)ccc4C)n2)Cc2c(CO)cnc(C)c2O3)cc1	-1	i
COCc1nnc2n1CCC(NC(=O)c1n[nH]c3ccccc13)CC2 (configuration not stated)	-9	28µM*
Cc1noc(C)c1CCCNC(=O)c1ccc(N2CCC[C@H]2CO)nc1	2	i
Cc1noc(C)c1-c1cnc(Nc2ccc(Cl)cn2)c2c1CCO2	-22	28µM*
Cc1ccc(C(=O)N[C@H]2CO[C@H]3[C@@H]2OC[C@@H]3Nc2nccc(-c3ccc4c(c3)OCO4)n2)cc1	-4	28µM*
O=C(CCSC1CCc2ccccc2NC1=O)Nc1ccc2c(c1)OCCO2 (configuration not stated)	nt	i
COCC(=O)N1CCC(O)(c2ccccc2)[C@H](N2CCCC2)C1 (some centres not stated)	25	?
COc1ccc(-c2cc(C(=O)NC3CC3)c3c(C4CCCNC4)noc3n2)cc1 (configuration not stated)	-3	79µM*
Cc1cc2c(N3CCC(NCc4noc(C5CCC5)n4)CC3)ncnc2s1	7	i
O=C(Nc1ccc(Cl)cc1)c1nc2c(o1)CCN(Cc1cc(F)ccc1F)CC2	-2	32µM*
COCCN1CCOc2nc(-c3ccc(F)c(Cl)c3)ncc2C1=O	4	i
CC(=O)Nc1ccccc1-c1nccc2c(=O)cc(N(C)c3ccccc3)oc12	-7	i
N#CCCc1nc2ccccc2s1	nt	i
Cc1cc(C)c(CNC(=O)c2nc(-c3ccccc3)cc3[nH]ccc23)c(=O)[nH]1	-4	i
SMILES	IP6K1 inhibitor	KDM5B inhibitor
CCNC(=O)N[C@H]1CO[C@H]2[C@@H]1OC[C@@H]2Nc1nccc(-c2ccc(OC)cc2)n1	-7	28µM*
COCCN1C(=O)CS(=O)C12CCN(C(=O)c1ccsc1)CC2 (configuration not stated)	0	nt
c1ccc2oc(-c3ccnc4nc(C5CCC5)nn34)cc2c1	-4	11µM*
CCCn1c(C)cc(C(=O)CSc2nnc(-c3ccncc3)n2-c2ccccc2)c1C	nt	i
CC1=C[C@@H](CNCc2ccccn2)[C@H](C(C)C)C[C@H]1Cc1nnc(-c2ccc(N(C)C)cc2)o1	3	?
CCN1CCN(CCOc2ccc3c(C)c(-c4ccc(OC)c(OC)c4)c(=O)oc3c2)CC1	nt	i
CN(C)C[C@@H]1CN(S(C)(=O)=O)C[C@H]1NC(=O)CCc1ccccc1	1	i
O=C(NCCN1CCCC1)c1ccc(-c2ccc(N3CCSCC3)nc2)cc1	-7	25µM*
COc1ccccc1CN1CCCn2nc(C)c(-c3ccccc3C(N)=O)c21	13	32µM*
O=C1CC(c2noc(-c3ccccc3OC(F)(F)F)n2)CN1C1CCCCC1 (configuration not stated)	-6	i
CCCc1nnc([C@H]2CCN(Cc3ncc[nH]3)C2)o1	1	?
NC1CCC(n2cc(C(=O)NC3CCCN(c4ncccn4)C3)nn2)CC1 (configuration not stated)	8	25µM*
O=c1cc(-c2ccccn2)oc2c(Nc3cccnc3)nccc12	-19	?
O=C1COc2ccc(-c3cc(F)cc(F)c3)nc2CN1Cc1ccccc1	-6	32µM*
CN(C)C[C@@H]1CN(S(C)(=O)=O)C[C@H]1NC(=O)c1ccc(Cl)s1	7	i
CC1=C[C@@H](CN(C)CCC#N)[C@H](C(C)C)C[C@H]1Cc1nnc(-c2ccc(C)cc2)o1	-10	i
